# PubChem BioAssay AID1159580 (chemical genetic matrix, 2015)
# Several values for one entry are separate records, joined by “and”; a condition that tells them apart may be missing. Equal entries are not always repeated. Out of some 5,500 compounds screened, about 2,000 (36%) were called active. Inconclusive results (about 18%) are left out. The list shows a part of the results. Unmarked numbers belong to inactive results. Cut-off read from the data, not from the text of the source: active = normalized growth mostly below about 0.91 (no sharp cut-off); inconclusive = no clear call, values can overlap the other calls; inactive = mostly above about 0.92.
# Assay: chemical genetic growth profiling, strain panel (AID 1159580);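 note: tested at 20 µM; growth read once vehicle control cultures reached saturation at 30 °C; 1 = growth at the plate median or of vehicle wells; lower values mean less growth of the strain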
# Conditions: growth OD
structure (smiles),measurement,setting,value
CNCCC(Oc1ccc(C(F)(F)F)cc1)c1ccccc1 (stereo unspecified),normalized growth,"S. cerevisiae deletion strains, locus YJR075W, strain HOC1, hits give low values",0.985 and 1.01
same,normalized growth,"S. cerevisiae deletion strains, locus YKL009W, strain mrt4, hits give low values",0.959
same,normalized growth,"S. cerevisiae deletion strains, locus YKL068W, hits give low values",1
same,normalized growth,"S. cerevisiae deletion strains, locus YKL085W, strain MDH1 (second series), hits give low values",0.999
same,normalized growth,"S. cerevisiae deletion strains, locus YKL085W, strain MDH1, hits give low values",0.999
same,normalized growth,"S. cerevisiae deletion strains, locus YKL160W, strain elf1, hits give low values",0.984
same,normalized growth,"S. cerevisiae deletion strains, locus YKL190W, strain CNB1, hits give low values",1.01
same,normalized growth,"S. cerevisiae deletion strains, locus YKR001C, strain vps1, hits give low values",1.01
same,normalized growth,"S. cerevisiae deletion strains, locus YKR026C, strain gcn3, hits give low values",0.983
same,normalized growth,"S. cerevisiae deletion strains, locus YKR091W, strain srl3, hits give low values",0.991
same,normalized growth,"S. cerevisiae deletion strains, locus YLL001W, strain dnm1, hits give low values",0.979
same,normalized growth,"S. cerevisiae deletion strains, locus YLL026W, hits give low values",0.987
same,normalized growth,"S. cerevisiae deletion strains, locus YLL041C, strain sdh2, hits give low values",0.988
same,normalized growth,"S. cerevisiae deletion strains, locus YLR027C, strain aat2, hits give low values",0.99
same,normalized growth,"S. cerevisiae deletion strains, locus YLR039C, strain RIC1, hits give low values",1.41 [resistant] (active)
same,normalized growth,"S. cerevisiae deletion strains, locus YLR058C, strain SHM2, hits give low values",1.01
same,normalized growth,"S. cerevisiae deletion strains, locus YLR102C, strain apc9, hits give low values",0.987
same,normalized growth,"S. cerevisiae deletion strains, locus YLR113W, strain HOG1, hits give low values",1.01
same,normalized growth,"S. cerevisiae deletion strains, locus YLR221C, strain rsa3, hits give low values",0.985
same,normalized growth,"S. cerevisiae deletion strains, locus YLR258W, strain gsy2, hits give low values",0.99
same,normalized growth,"S. cerevisiae deletion strains, locus YLR262C, strain YPT6 (second series), hits give low values",1.04
same,normalized growth,"S. cerevisiae deletion strains, locus YLR262C, strain YPT6, hits give low values",1.46 [resistant] (active)
same,normalized growth,"S. cerevisiae deletion strains, locus YLR268W, strain sec22, hits give low values",0.985
same,normalized growth,"S. cerevisiae deletion strains, locus YLR320W, strain mms22, hits give low values",0.968
same,normalized growth,"S. cerevisiae deletion strains, locus YLR330W, strain CHS5, hits give low values",1.01
same,normalized growth,"S. cerevisiae deletion strains, locus YLR342W, strain FKS1 (second series), hits give low values",0.982
same,normalized growth,"S. cerevisiae deletion strains, locus YLR342W, strain FKS1, hits give low values",0.988
same,normalized growth,"S. cerevisiae deletion strains, locus YLR357W, strain rsc2, hits give low values",0.977
same,normalized growth,"S. cerevisiae deletion strains, locus YLR370C, strain arc18, hits give low values",0.981
same,normalized growth,"S. cerevisiae deletion strains, locus YLR371W, strain rom2, hits give low values",0.985
same,normalized growth,"S. cerevisiae deletion strains, locus YLR384C, strain iki3, hits give low values",0.97
same,normalized growth,"S. cerevisiae deletion strains, locus YLR418C, strain cdc73, hits give low values",0.983
same,normalized growth,"S. cerevisiae deletion strains, locus YML016C, strain PPZ1, hits give low values",1.02
same,normalized growth,"S. cerevisiae deletion strains, locus YML032C, strain rad52, hits give low values",0.998
same,normalized growth,"S. cerevisiae deletion strains, locus YML120C, strain ndi1, hits give low values",0.993
same,normalized growth,"S. cerevisiae deletion strains, locus YML124C, strain tub3, hits give low values",0.992
same,normalized growth,"S. cerevisiae deletion strains, locus YMR058W, strain fet3, hits give low values",0.99
same,normalized growth,"S. cerevisiae deletion strains, locus YMR078C, strain ctf18, hits give low values",0.999
same,normalized growth,"S. cerevisiae deletion strains, locus YMR125W, strain sto1, hits give low values",0.989
same,normalized growth,"S. cerevisiae deletion strains, locus YMR129W, hits give low values",0.998
same,normalized growth,"S. cerevisiae deletion strains, locus YMR205C, strain PFK2, hits give low values",0.967
same,normalized growth,"S. cerevisiae deletion strains, locus YMR223W, strain ubp8, hits give low values",0.996
same,normalized growth,"S. cerevisiae deletion strains, locus YMR231W, strain pep5, hits give low values",0.992
same,normalized growth,"S. cerevisiae deletion strains, locus YMR263W, strain SAP30, hits give low values",0.995
same,normalized growth,"S. cerevisiae deletion strains, locus YMR307W, strain GAS1, hits give low values",1.09
same,normalized growth,"S. cerevisiae deletion strains, locus YNL067W, strain RPL9B, hits give low values",1.01
same,normalized growth,"S. cerevisiae deletion strains, locus YNL071W, strain lat1, hits give low values",0.993
same,normalized growth,"S. cerevisiae deletion strains, locus YNL128W, strain TEP1, hits give low values",0.992 and 1.03
same,normalized growth,"S. cerevisiae deletion strains, locus YNL153C, strain GIM3, hits give low values",1.01
same,normalized growth,"S. cerevisiae deletion strains, locus YNL175C, strain NOP13, hits give low values",1.01
same,normalized growth,"S. cerevisiae deletion strains, locus YNL183C, strain NPR1, hits give low values",0.986
same,normalized growth,"S. cerevisiae deletion strains, locus YNL197C, strain WHI3, hits give low values",0.979
same,normalized growth,"S. cerevisiae deletion strains, locus YNL209W, strain ssb2, hits give low values",1.01
same,normalized growth,"S. cerevisiae deletion strains, locus YNL224C, strain SQS1, hits give low values",1.04
same,normalized growth,"S. cerevisiae deletion strains, locus YNL233W, strain BNI4, hits give low values",1.01
same,normalized growth,"S. cerevisiae deletion strains, locus YNL248C, strain rpa49, hits give low values",0.99
same,normalized growth,"S. cerevisiae deletion strains, locus YNL250W, strain rad50, hits give low values",0.996
same,normalized growth,"S. cerevisiae deletion strains, locus YNL271C, strain bni1, hits give low values",0.99
same,normalized growth,"S. cerevisiae deletion strains, locus YNL298W, strain CLA4, hits give low values",0.988
same,normalized growth,"S. cerevisiae deletion strains, locus YNL307C, strain MCK1, hits give low values",0.993
same,normalized growth,"S. cerevisiae deletion strains, locus YNL322C, strain KRE1 (second series), hits give low values",0.986
same,normalized growth,"S. cerevisiae deletion strains, locus YNL322C, strain KRE1, hits give low values",1
same,normalized growth,"S. cerevisiae deletion strains, locus YNR049C, strain mso1, hits give low values",0.987
same,normalized growth,"S. cerevisiae deletion strains, locus YNR052C, strain pop2, hits give low values",1
same,normalized growth,"S. cerevisiae deletion strains, locus YOL006C, strain TOP1, hits give low values",0.884
same,normalized growth,"S. cerevisiae deletion strains, locus YOL012C, strain htz1",0.953
same,normalized growth,"S. cerevisiae deletion strains, locus YOL147C, strain pex11, hits give low values",0.995
same,normalized growth,"S. cerevisiae deletion strains, locus YOR001W, strain rrp6, hits give low values",0.985
same,normalized growth,"S. cerevisiae deletion strains, locus YOR061W, strain CKA2, hits give low values",1.01
same,normalized growth,"S. cerevisiae deletion strains, locus YOR069W, strain VPS5, hits give low values",0.998
same,normalized growth,"S. cerevisiae deletion strains, locus YOR070C, strain gyp1, hits give low values",0.99
same,normalized growth,"S. cerevisiae deletion strains, locus YOR080W, strain dia2, hits give low values",0.997
same,normalized growth,"S. cerevisiae deletion strains, locus YOR083W, strain WHI5 (second series), hits give low values",0.908
same,normalized growth,"S. cerevisiae deletion strains, locus YOR083W, strain WHI5, hits give low values",0.982
same,normalized growth,"S. cerevisiae deletion strains, locus YOR106W, strain vam3, hits give low values",0.986
same,normalized growth,"S. cerevisiae deletion strains, locus YOR136W, strain idh2, hits give low values",0.99
same,normalized growth,"S. cerevisiae deletion strains, locus YOR144C, strain elg1, hits give low values",0.995
same,normalized growth,"S. cerevisiae deletion strains, locus YOR184W, strain ser1, hits give low values",1
same,normalized growth,"S. cerevisiae deletion strains, locus YOR231W, strain MKK1, hits give low values",1.02
same,normalized growth,"S. cerevisiae deletion strains, locus YOR265W, strain rbl2, hits give low values",0.995
same,normalized growth,"S. cerevisiae deletion strains, locus YOR270C, strain vph1, hits give low values",0.9
same,normalized growth,"S. cerevisiae deletion strains, locus YOR290C, strain snf2, hits give low values",0.981
same,normalized growth,"S. cerevisiae deletion strains, locus YOR316C, strain cot1, hits give low values",1
same,normalized growth,"S. cerevisiae deletion strains, locus YPL051W, strain arl3, hits give low values",0.992
same,normalized growth,"S. cerevisiae deletion strains, locus YPL055C, strain LGE1, hits give low values",1.02 and 1
same,normalized growth,"S. cerevisiae deletion strains, locus YPL078C, strain atp4, hits give low values",0.983
same,normalized growth,"S. cerevisiae deletion strains, locus YPL106C, strain sse1, hits give low values",0.971
same,normalized growth,"S. cerevisiae deletion strains, locus YPL240C, strain hsp82, hits give low values",0.997
same,normalized growth,"S. cerevisiae deletion strains, locus YPL241C, strain CIN2, hits give low values",1
same,normalized growth,"S. cerevisiae deletion strains, locus YPL256C, strain CLN2, hits give low values",1.06
same,normalized growth,"S. cerevisiae deletion strains, locus YPR119W, strain clb2, hits give low values",1
same,normalized growth,"S. cerevisiae deletion strains, locus YPR141C, strain kar3, hits give low values",0.999
same,normalized growth,"S. cerevisiae deletion strains, locus YPR163C, strain tif3, hits give low values",0.998
same,normalized growth,"S. cerevisiae deletion strains, locus YPR167C, strain met16, hits give low values",0.992
same,normalized growth,"S. cerevisiae deletion strains, strain wtn01, hits give low values",1.01
same,normalized growth,"S. cerevisiae strains, strain wild type, hits give low values",0.998
